# Measured values taken from PMC11006913.
# Residue numbers refer to the chain shown, from its start.
# Assays:
# Assay in all cases: PBM; 200 nM protein, PBS
# Conditions in all cases: dsDNA, one strand shown
# CRX [1] = biological target: CRX (Homo sapiens, UniProt O43186 26-111)
# CRX [2] = biological target: CRX (Homo sapiens, UniProt O43186 26-111, E42D)
# ALX4 [3] = biological target: ALX4 (Homo sapiens, UniProt Q9H161 200-286)
# PRRX1 [4] = biological target: PRRX1 (Homo sapiens, UniProt P54821 80-166, F113S)
# ALX4 [5] = biological target: ALX4 (Homo sapiens, UniProt Q9H161 200-286, Q225E)
# CRX [6] = biological target: CRX (Homo sapiens, UniProt O43186 26-111, R41L)
# PRRX1 [7] = biological target: PRRX1 (Homo sapiens, UniProt P54821 80-166)
# HOXB6 [8] = biological target: HOXB6 (Homo sapiens, UniProt P17509 132-218, K202E)
# HOXB6 [9] = biological target: HOXB6 (Homo sapiens, UniProt P17509 132-218)
# PAX4 [10] = biological target: T1, PAX4 (Homo sapiens, UniProt O43316 9-242)
# T1 sequence: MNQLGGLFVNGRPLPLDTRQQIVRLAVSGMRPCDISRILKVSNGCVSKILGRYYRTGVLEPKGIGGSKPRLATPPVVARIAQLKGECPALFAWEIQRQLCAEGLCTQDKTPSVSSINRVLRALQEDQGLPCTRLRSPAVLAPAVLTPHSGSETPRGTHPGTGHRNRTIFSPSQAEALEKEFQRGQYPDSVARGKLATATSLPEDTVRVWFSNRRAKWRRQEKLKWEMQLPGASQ
# PAX4 [11] = biological target: T2, PAX4 (Homo sapiens, UniProt O43316 9-242, F177V)
# T2 sequence: T1 sequence with F169V
# PAX4 [12] = biological target: T3, PAX4 (Homo sapiens, UniProt O43316 9-242, F177Y)
# T3 sequence: T1 sequence with F169Y
# PAX4 [13] = biological target: T4, PAX4 (Homo sapiens, UniProt O43316 9-242, R227W)
# T4 sequence: T1 sequence with R219W
# PAX4 [14] = biological target: T5, PAX4 (Homo sapiens, UniProt O43316 9-242, R200K)
# T5 sequence: T1 sequence with R192K
# PAX4 [15] = biological target: T6, PAX4 (Homo sapiens, UniProt O43316 9-242, R200Q)
# T6 sequence: T1 sequence with R192Q
# PITX2 = PITX2 (Homo sapiens, UniProt Q99697 72-157)
# HOXC10 [16] = biological target: HOXC10 (Homo sapiens, UniProt Q9NYD6 254-340)
# ALX3 = ALX3 (Homo sapiens, UniProt O95076 139-225, N203Q)
# HOXC10 [17] = biological target: HOXC10 (Homo sapiens, UniProt Q9NYD6 254-340, K271E)
# Chain of HOXC10 (Homo sapiens, UniProt Q9NYD6 254-340, K271E) (Q9NYD6 254-340 K271E): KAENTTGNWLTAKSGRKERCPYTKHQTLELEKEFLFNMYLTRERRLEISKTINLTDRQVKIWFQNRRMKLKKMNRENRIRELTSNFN
# Chain of CRX (Homo sapiens, UniProt O43186 26-111, E42D) (O43186 26-111 E42D): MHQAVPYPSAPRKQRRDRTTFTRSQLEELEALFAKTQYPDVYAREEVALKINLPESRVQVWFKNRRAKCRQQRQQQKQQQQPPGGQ
# Chain of CRX (Homo sapiens, UniProt O43186 26-111, R41L) (O43186 26-111 R41L): as the sequence (O43186 26-111 E42D) above, with R16L, D17E counted along it
# Chain of CRX (Homo sapiens, UniProt O43186 26-111) (O43186 26-111): as the sequence (O43186 26-111 E42D) above, with D17E counted along it
# Chain of PRRX1 (Homo sapiens, UniProt P54821 80-166) (P54821 80-166): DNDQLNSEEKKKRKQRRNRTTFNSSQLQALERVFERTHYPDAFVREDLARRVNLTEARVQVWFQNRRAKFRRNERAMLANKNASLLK
# Chain of ALX4 (Homo sapiens, UniProt Q9H161 200-286) (Q9H161 200-286): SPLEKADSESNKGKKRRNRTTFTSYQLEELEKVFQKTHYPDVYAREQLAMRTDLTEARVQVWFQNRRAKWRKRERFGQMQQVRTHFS
# Chain of ALX4 (Homo sapiens, UniProt Q9H161 200-286, Q225E) (Q9H161 200-286 Q225E): as the sequence (Q9H161 200-286) above, with Q26E counted along it
# Chain of ALX3 (O95076 139-225 N203Q): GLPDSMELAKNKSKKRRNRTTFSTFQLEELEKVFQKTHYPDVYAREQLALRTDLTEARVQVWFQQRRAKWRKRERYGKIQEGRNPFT
# Chain of HOXB6 (Homo sapiens, UniProt P17509 132-218, K202E) (P17509 132-218 K202E): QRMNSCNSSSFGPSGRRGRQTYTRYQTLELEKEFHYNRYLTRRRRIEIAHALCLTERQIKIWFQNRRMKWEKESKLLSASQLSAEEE
# Chain of PRRX1 (Homo sapiens, UniProt P54821 80-166, F113S) (P54821 80-166 F113S): as the sequence (P54821 80-166) above, with F34S counted along it
# Chain of HOXC10 (Homo sapiens, UniProt Q9NYD6 254-340) (Q9NYD6 254-340): as the sequence (Q9NYD6 254-340 K271E) above, with E18K counted along it
# Chain of HOXB6 (Homo sapiens, UniProt P17509 132-218) (P17509 132-218): as the sequence (P17509 132-218 K202E) above, with E71K counted along it
sequence,measurement,setting,value
CCTAATAG,binding signal,CRX [1],"9.68 upbm affinity estimate (log intensity, higher = more binding, comparable within an allelic series)"
same,binding signal,CRX [2],"9.47 upbm affinity estimate (log intensity, higher = more binding, comparable within an allelic series)"
CCTCCCAC,binding signal,CRX [1],"8.12 upbm affinity estimate (log intensity, higher = more binding, comparable within an allelic series)"
same,binding signal,ALX4 [3],"7.99 upbm affinity estimate (log intensity, higher = more binding, comparable within an allelic series)"
same,binding signal,PRRX1 [4],"9.27 upbm affinity estimate (log intensity, higher = more binding, comparable within an allelic series)"
same,binding signal,ALX4 [5],"8.07 upbm affinity estimate (log intensity, higher = more binding, comparable within an allelic series)"
same,binding signal,CRX [2],"8.07 upbm affinity estimate (log intensity, higher = more binding, comparable within an allelic series)"
same,binding signal,CRX [6],"8.16 upbm affinity estimate (log intensity, higher = more binding, comparable within an allelic series)"
same,binding signal,PRRX1 [7],"9.17 upbm affinity estimate (log intensity, higher = more binding, comparable within an allelic series)"
GGGACCCC,binding signal,CRX [1],"8.14 upbm affinity estimate (log intensity, higher = more binding, comparable within an allelic series)"
same,binding signal,HOXB6 [8],"8.9 upbm affinity estimate (log intensity, higher = more binding, comparable within an allelic series)"
same,binding signal,CRX [2],"8.1 upbm affinity estimate (log intensity, higher = more binding, comparable within an allelic series)"
same,binding signal,CRX [6],"8.05 upbm affinity estimate (log intensity, higher = more binding, comparable within an allelic series)"
same,binding signal,HOXB6 [9],"9.08 upbm affinity estimate (log intensity, higher = more binding, comparable within an allelic series)"
TGTGTTAA,binding signal,CRX [1],"10.4 upbm affinity estimate (log intensity, higher = more binding, comparable within an allelic series)"
same,binding signal,CRX [2],"10.2 upbm affinity estimate (log intensity, higher = more binding, comparable within an allelic series)"
CTAACTCC,binding signal,CRX [1],"9.81 upbm affinity estimate (log intensity, higher = more binding, comparable within an allelic series)"
same,binding signal,CRX [2],"9.62 upbm affinity estimate (log intensity, higher = more binding, comparable within an allelic series)"
AATGCTAA,binding signal,CRX [1],"10.4 upbm affinity estimate (log intensity, higher = more binding, comparable within an allelic series)"
same,binding signal,PAX4 [10],"10.9 upbm affinity estimate (log intensity, higher = more binding, comparable within an allelic series)"
same,binding signal,CRX [2],"10.3 upbm affinity estimate (log intensity, higher = more binding, comparable within an allelic series)"
same,binding signal,PAX4 [11],"10.1 upbm affinity estimate (log intensity, higher = more binding, comparable within an allelic series)"
same,binding signal,PAX4 [12],"10.2 upbm affinity estimate (log intensity, higher = more binding, comparable within an allelic series)"
same,binding signal,PAX4 [13],"10.2 upbm affinity estimate (log intensity, higher = more binding, comparable within an allelic series)"
CCACGCCA,binding signal,CRX [1],"8.11 upbm affinity estimate (log intensity, higher = more binding, comparable within an allelic series)"
same,binding signal,PAX4 [14],"9.43 upbm affinity estimate (log intensity, higher = more binding, comparable within an allelic series)"
same,binding signal,PAX4 [10],"9.33 upbm affinity estimate (log intensity, higher = more binding, comparable within an allelic series)"
same,binding signal,CRX [2],"8.32 upbm affinity estimate (log intensity, higher = more binding, comparable within an allelic series)"
same,binding signal,PAX4 [15],"9.45 upbm affinity estimate (log intensity, higher = more binding, comparable within an allelic series)"
same,binding signal,PAX4 [11],"9.5 upbm affinity estimate (log intensity, higher = more binding, comparable within an allelic series)"
same,binding signal,PAX4 [12],"9.5 upbm affinity estimate (log intensity, higher = more binding, comparable within an allelic series)"
same,binding signal,PAX4 [13],"9.53 upbm affinity estimate (log intensity, higher = more binding, comparable within an allelic series)"
same,binding signal,CRX [6],"8.24 upbm affinity estimate (log intensity, higher = more binding, comparable within an allelic series)"
ATTAATCC,binding signal,CRX [1],"13.5 upbm affinity estimate (log intensity, higher = more binding, comparable within an allelic series)"
same,binding signal,PAX4 [14],"11.6 upbm affinity estimate (log intensity, higher = more binding, comparable within an allelic series)"
same,binding signal,CRX [2],"13.6 upbm affinity estimate (log intensity, higher = more binding, comparable within an allelic series)"
same,binding signal,PITX2,"13.4 upbm affinity estimate (log intensity, higher = more binding, comparable within an allelic series)"
same,binding signal,PAX4 [12],"10.9 upbm affinity estimate (log intensity, higher = more binding, comparable within an allelic series)"
same,binding signal,CRX [6],"13.5 upbm affinity estimate (log intensity, higher = more binding, comparable within an allelic series)"
AGCTCAGC,binding signal,CRX [1],"9.88 upbm affinity estimate (log intensity, higher = more binding, comparable within an allelic series)"
same,binding signal,CRX [2],"9.76 upbm affinity estimate (log intensity, higher = more binding, comparable within an allelic series)"
CCTTATTA,binding signal,CRX [1],"11 upbm affinity estimate (log intensity, higher = more binding, comparable within an allelic series)"
same,binding signal,HOXC10 [16],"11.3 upbm affinity estimate (log intensity, higher = more binding, comparable within an allelic series)"
same,binding signal,CRX [2],"10.9 upbm affinity estimate (log intensity, higher = more binding, comparable within an allelic series)"
same,binding signal,ALX3,"8.6 upbm affinity estimate (log intensity, higher = more binding, comparable within an allelic series)"
same,binding signal,HOXC10 [17],"11.2 upbm affinity estimate (log intensity, higher = more binding, comparable within an allelic series)"
same,binding signal,CRX [6],"10.4 upbm affinity estimate (log intensity, higher = more binding, comparable within an allelic series)"
GGTTAAAC,binding signal,CRX [1],"10.2 upbm affinity estimate (log intensity, higher = more binding, comparable within an allelic series)"
same,binding signal,CRX [2],"9.96 upbm affinity estimate (log intensity, higher = more binding, comparable within an allelic series)"
